Laboratory results from ChEMBL document CHEMBL3988442, “University of Dundee, Small-Polar-MMV Screening Library” (2021).
For some assays here: Measured potencies and affinities stand elsewhere.

Legend:
Design in all cases: scale not given: direction of the effect not stated beside the values
[1] = molecular target: Protein translocase subunit SecA (Escherichia coli (strain K12)) (UniProt P10408); test: Assay to Identify E. coli SecA ATPase Inhibitors; type: functional; conditions: 30 µM
[2] = molecular target: T1, Ubiquitin-activating enzyme e1, putative (Leishmania donovani (strain BPK282A1)) (UniProt E9BSI1); test: Leishmania donovani Ubiquitin Activating Enzyme (LdE1); type: functional; conditions: 30 µM
T1 sequence (whole entry): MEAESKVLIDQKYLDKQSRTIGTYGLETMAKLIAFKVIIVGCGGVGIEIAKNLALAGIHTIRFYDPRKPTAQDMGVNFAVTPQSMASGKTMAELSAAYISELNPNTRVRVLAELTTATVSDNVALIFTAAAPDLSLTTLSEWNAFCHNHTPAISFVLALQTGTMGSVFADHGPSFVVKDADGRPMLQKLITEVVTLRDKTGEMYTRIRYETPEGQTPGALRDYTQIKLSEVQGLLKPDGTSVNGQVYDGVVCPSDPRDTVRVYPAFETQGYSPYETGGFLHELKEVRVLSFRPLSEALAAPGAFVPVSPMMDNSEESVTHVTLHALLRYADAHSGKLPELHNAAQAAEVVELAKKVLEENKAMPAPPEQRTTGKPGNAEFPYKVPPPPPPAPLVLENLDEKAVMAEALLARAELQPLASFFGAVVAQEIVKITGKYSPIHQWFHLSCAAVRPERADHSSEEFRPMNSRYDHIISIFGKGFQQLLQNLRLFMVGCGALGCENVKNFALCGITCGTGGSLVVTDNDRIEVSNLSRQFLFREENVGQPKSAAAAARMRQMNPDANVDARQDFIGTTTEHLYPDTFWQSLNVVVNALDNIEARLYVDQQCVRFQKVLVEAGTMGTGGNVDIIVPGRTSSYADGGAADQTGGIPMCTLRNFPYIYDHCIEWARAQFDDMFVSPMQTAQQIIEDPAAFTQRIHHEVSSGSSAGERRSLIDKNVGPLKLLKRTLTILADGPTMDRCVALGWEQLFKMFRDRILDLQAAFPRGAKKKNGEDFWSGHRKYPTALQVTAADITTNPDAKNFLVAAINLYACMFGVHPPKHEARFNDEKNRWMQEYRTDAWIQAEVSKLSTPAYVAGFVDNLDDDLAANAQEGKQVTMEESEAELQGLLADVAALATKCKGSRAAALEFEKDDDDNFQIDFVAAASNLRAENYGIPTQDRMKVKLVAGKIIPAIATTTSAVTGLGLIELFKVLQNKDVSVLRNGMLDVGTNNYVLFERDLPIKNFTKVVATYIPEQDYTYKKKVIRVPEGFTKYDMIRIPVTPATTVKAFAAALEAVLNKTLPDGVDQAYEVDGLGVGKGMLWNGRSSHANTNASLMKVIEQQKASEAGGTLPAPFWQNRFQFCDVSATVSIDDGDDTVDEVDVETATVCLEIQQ

[3] = molecular target: AMP-activated protein kinase, AMPK (Homo sapiens) (UniProt P54646+O43741+P54619+Q9UGJ0+Q9Y478+Q13131+Q9UGI9); test: AMP-dependent Kinase enzyme assay. An in vitro enzyme assay that detects ADP turnover that is directly proportional to AMPK activity. This uses naive AMPK that is activated during the assay with MK-8722; type: functional; conditions: 30 µM
[4] = molecular target: Sialic acid-binding Ig-like lectin 9 (Homo sapiens) (UniProt Q9Y336); test: Hs-Siglec9 ALPHAscreen SOP 20170721; conditions: 10 µM
Chain of Sialic acid-binding Ig-like lectin 9 (Homo sapiens) (Q9Y336 whole entry): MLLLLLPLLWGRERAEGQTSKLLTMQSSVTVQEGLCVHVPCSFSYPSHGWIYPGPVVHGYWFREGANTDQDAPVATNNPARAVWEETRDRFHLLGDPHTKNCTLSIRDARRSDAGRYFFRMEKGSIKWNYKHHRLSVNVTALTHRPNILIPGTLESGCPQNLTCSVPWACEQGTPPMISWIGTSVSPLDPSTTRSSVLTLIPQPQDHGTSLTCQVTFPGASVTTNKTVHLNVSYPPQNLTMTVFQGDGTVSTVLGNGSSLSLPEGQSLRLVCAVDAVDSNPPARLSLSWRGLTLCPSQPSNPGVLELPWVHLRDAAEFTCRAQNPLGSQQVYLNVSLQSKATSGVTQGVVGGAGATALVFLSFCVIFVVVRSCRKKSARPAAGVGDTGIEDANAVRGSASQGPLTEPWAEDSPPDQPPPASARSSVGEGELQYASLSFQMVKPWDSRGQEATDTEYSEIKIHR

Trypanosoma cruzi = test: Trypanosoma cruzi phosphomannomutase and mannose-1-phosphate guanylyltransferase assay; type: functional; conditions: 10 µM
[5] = molecular target: T2, Arginase-2, mitochondrial (Homo sapiens) (UniProt P78540); test: in vitro enzyme assay to detect the production of urea directly proportional to the activity of Arginase II; type: functional; conditions: 33.3 µM; note: in the data most compounds retested in dose-response had high values
T2 sequence (whole entry): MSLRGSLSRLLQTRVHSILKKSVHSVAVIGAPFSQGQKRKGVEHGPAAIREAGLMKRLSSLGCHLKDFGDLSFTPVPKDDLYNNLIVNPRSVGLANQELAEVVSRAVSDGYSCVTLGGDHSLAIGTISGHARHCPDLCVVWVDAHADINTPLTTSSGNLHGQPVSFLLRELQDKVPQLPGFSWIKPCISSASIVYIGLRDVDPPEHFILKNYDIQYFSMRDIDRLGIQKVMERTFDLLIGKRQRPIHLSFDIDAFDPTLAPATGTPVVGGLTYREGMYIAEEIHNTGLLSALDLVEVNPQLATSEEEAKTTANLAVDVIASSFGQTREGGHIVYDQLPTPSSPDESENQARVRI

[6] = molecular target: T3, Proteasome subunit beta (Trypanosoma cruzi) (UniProt O96673); test: Trypanosoma cruzi proteasome chymotrypsin-like activity (TcProtChymo) assay.; note: in the data most compounds retested in dose-response had high values; type: functional; conditions: 9.37 µM
T3 sequence (whole entry): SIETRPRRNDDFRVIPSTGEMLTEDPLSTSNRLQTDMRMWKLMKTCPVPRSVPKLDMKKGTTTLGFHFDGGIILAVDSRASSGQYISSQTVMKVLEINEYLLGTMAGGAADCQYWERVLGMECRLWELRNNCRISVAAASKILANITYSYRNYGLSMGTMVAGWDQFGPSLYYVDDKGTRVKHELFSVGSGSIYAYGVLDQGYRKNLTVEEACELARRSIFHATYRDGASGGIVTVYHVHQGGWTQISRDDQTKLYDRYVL

Homo sapiens = species: Homo sapiens; test: To identify inhibition of the IFN signalling (Jak-Stat) pathway via expression of an eGFP reporter gene under the control of an IFN-stimulated response element (ISRE) containing MxA promoter.; type: functional; conditions: 30 µM
[7] = molecular target: T4, Tyrosyl-tRNA synthetase, putative (Trypanosoma cruzi (strain CL Brener)) (UniProt Q4DSP6); test: Trypanosoma cruzi tyrosyl tRNA synthetase (TcYRS) _High Tyrosine SOP; type: functional; conditions: 30 µM; note: in the data most compounds retested in dose-response had high values
T4 sequence (whole entry): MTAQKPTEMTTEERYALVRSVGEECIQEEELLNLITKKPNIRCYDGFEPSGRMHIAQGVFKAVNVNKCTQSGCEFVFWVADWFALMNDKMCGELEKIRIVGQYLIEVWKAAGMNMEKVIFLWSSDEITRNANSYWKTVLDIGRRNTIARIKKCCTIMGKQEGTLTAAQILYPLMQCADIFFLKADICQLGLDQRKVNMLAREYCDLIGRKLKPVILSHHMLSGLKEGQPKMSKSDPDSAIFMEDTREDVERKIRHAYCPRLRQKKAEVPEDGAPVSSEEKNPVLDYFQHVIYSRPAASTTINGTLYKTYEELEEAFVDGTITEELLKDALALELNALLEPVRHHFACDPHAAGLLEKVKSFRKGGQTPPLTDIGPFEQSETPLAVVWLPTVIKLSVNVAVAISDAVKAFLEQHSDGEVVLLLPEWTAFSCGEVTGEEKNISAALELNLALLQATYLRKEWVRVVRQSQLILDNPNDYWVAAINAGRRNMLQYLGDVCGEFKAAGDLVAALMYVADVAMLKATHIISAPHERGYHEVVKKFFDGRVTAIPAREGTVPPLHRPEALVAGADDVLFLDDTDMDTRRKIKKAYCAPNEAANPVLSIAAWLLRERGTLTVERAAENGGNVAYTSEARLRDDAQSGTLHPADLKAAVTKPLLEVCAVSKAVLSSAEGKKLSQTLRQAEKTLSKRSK

[8] = molecular target: T4, Tyrosyl-tRNA synthetase, putative (Trypanosoma cruzi (strain CL Brener)); test: Trypanosoma cruzi tyrosyl tRNA synthetase (TcYRS) SOP; type: functional; conditions: 30 µM
[9] = molecular target: Chromo domain-containing protein 1 (Saccharomyces cerevisiae (strain ATCC 204508 / S288c) (Baker's yeast)) (UniProt P32657); test: ScCHD-1 Enzyme Inhibition Assay; type: functional; conditions: 30 µM; note: in the data most compounds retested in dose-response had high values
Chain of Chromo domain-containing protein 1 (Saccharomyces cerevisiae (strain ATCC 204508 / S288c) (Baker's yeast)) (P32657 whole entry, the tested form may be a part): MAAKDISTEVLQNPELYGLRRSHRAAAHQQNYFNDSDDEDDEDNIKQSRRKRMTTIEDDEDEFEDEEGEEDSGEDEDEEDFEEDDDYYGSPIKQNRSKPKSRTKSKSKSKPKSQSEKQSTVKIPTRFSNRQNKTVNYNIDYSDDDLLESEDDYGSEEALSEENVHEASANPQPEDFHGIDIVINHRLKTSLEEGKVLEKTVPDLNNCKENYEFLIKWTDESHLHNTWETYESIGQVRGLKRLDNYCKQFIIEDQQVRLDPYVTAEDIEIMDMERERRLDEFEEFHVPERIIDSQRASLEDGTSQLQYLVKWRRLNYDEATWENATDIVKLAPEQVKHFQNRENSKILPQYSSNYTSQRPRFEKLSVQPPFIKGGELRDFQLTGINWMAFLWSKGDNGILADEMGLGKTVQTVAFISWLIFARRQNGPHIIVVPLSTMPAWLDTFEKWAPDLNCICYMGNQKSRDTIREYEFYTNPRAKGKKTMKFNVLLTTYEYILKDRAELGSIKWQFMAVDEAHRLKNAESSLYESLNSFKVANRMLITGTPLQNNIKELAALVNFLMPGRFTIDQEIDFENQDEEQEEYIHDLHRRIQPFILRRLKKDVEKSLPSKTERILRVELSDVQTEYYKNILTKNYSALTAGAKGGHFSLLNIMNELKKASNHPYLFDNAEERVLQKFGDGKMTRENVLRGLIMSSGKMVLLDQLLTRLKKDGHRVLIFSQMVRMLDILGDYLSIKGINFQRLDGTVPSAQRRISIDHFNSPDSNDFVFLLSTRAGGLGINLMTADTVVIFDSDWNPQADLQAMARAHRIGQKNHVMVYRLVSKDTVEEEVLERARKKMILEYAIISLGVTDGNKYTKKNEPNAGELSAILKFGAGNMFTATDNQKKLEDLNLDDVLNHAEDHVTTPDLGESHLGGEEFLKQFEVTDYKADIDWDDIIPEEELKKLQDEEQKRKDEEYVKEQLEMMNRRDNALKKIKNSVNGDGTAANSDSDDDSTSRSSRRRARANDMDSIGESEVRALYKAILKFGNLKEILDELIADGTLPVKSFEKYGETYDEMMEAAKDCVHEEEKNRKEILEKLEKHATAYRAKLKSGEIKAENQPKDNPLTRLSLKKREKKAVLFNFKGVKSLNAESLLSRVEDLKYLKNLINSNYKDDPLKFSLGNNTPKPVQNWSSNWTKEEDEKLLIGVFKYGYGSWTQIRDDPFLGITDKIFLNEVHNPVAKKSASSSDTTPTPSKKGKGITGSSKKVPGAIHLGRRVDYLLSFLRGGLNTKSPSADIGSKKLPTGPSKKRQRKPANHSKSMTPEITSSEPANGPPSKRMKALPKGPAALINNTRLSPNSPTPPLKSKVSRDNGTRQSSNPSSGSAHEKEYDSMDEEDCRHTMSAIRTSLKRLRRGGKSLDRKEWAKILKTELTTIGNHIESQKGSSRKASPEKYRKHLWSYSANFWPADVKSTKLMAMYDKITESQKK

Chain of Protein translocase subunit SecA (Escherichia coli (strain K12)) (P10408 whole entry): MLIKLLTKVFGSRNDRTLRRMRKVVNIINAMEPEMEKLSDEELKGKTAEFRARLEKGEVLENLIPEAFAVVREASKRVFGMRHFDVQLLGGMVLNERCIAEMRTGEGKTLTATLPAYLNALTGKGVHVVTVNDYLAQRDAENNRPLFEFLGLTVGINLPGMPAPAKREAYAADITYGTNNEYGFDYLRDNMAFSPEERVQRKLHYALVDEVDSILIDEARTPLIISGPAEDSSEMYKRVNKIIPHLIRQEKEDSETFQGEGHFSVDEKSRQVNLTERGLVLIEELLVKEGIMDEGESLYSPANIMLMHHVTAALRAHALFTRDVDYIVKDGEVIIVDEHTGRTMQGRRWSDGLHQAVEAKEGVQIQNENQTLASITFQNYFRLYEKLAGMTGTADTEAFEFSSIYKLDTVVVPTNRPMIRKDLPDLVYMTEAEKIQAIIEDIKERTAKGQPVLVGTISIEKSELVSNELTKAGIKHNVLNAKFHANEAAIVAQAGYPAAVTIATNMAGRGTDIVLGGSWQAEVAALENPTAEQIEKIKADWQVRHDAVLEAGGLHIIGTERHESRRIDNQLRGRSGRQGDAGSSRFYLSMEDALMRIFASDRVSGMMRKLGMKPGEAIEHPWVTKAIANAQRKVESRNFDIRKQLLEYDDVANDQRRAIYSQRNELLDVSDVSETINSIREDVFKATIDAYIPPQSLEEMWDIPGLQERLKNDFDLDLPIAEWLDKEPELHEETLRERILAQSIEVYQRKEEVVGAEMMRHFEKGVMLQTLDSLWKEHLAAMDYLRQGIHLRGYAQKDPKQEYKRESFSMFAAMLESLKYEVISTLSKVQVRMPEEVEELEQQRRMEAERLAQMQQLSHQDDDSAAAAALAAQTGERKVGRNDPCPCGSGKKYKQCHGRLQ

Structure (SMILES) | Percent Effect [1] [%] | Percent Effect [2] [%] | Percent Effect [3] [%] | Percent Effect [4] [%] | Percent Effect (Trypanosoma cruzi) [%] | Percent Effect [5] [%] | Percent Effect [6] [%] | Percent Effect (Homo sapiens) [%] | Percent Effect [7] [%] | Percent Effect [8] [%] | Percent Effect [9] [%]
Cn1ccc2c(C(=O)N3CCC(C(N)=O)CC3)cccc21 | 0.857 | 14.7 | 2.71 | -1.54 | -4.13 | -9.68 | 13.1 | 7.15 | 8.47 | 17.9 | -10.7
O=C(NCc1ccccn1)c1nnn(-c2ccc(Br)cc2)n1 | -3.5 | 18.2 | -2.49 | -2.46 | 1.68 | -5.81 | 13.2 | 16.1 | 5.29 | 11.5 | -12.6
O=C(NC[C@@H]1CCCN1)c1cc(COc2cccc(C(F)(F)F)c2)[nH]n1 | -1.63 | 9.72 | -0.951 | 10.3 | 2.62 | 21.6 | 6.32 | -13.9 | 4.21 | 7.69 | -1.17
O=C(NCCCn1nc2ccccn2c1=O)NC1CCC(O)CC1 (configuration not stated) | -2.16 | 2.74 | 9.76 | 3.96 | -8.62 | 0.455 | 22.5 | 9.28 | 0 | 2.5 | -4.68
CN(CCc1cccs1)C1CCCN(Cc2noc(C3CC3)n2)C1 (configuration not stated) | -1.04 | 4.17 | -15.1 | -5.62 | 2.82 | 10.2 | 15.6 | -4.89 | 3.16 | 7.69 | -3.54
Cc1cc2n(n1)CC(CNC1CCN(Cc3ccccc3C)CC1)CN2 (configuration not stated) | -8.28 | 0 | -15.1 | 13.7 | 0.684 | -2.73 | 2.49 | 16.5 | 4.3 | 3.7 | -2.06
CCCn1nc(C)c(CNC(=O)C2COc3c(cccc3OC)C2)c1C (configuration not stated) | -3.57 | 2.74 | -2.55 | 6.74 | 1.19 | -5.59 | 15.5 | 10.2 | 6.25 | 16.1 | -3.25
O=C(COc1cccc(Br)c1)N1CCOCC1c1ncon1 (configuration not stated) | -1.32 | -2.7 | -2.58 | -3.06 | 6.13 | 1.6 | 1.44 | -26.1 | 1.48 | -1.24 | -4.52
CCO[C@@H]1CO[C@@]2(CCCN(C(=O)c3ccc(OC)c(F)c3)C2)C1 | -3.5 | 10.4 | 6.36 | -0.114 | -3.06 | 11 | 16.5 | 6.86 | 11.6 | 8.97 | -7.2
CC(CNC(=O)c1ccc(Cl)cc1I)N1CCCC1 (configuration not stated) | -0.489 | -2.7 | -6.38 | -1.77 | 7.53 | -2.38 | 27.4 | -7.67 | 6.88 | 12.2 | 51.2
Cn1ccnc1-c1cccc(NC(=O)NCCCO)c1 | -0.628 | 6.94 | -4.42 | 2.52 | 0.875 | 19.4 | 11.8 | 15.7 | 5.26 | 7.69 | -4.21
Cc1nc2n(n1)CC(NCc1cc(Cl)c3c(c1)OCCCO3)CC2 (configuration not stated) | -6.19 | 15.8 | -7.14 | 11.4 | 5.51 | -1.44 | 6.01 | 6.53 | 6.4 | 25.9 | -3.53
COc1ccnc(N2CCN(C(=O)c3csc(C(C)C)n3)CC2)n1 | -7.52 | 10.8 | -3.77 | 29.4 | 9.68 | 5.21 | 7.3 | 13 | 4.3 | 11.1 | -11.3
O=C(c1cccnc1N1CCOCC1)N1CCCC1Cn1cccn1 (configuration not stated) | -4.57 | 7.79 | 5.93 | 8.78 | 1.47 | 0.632 | -0.242 | -15.5 | 3.81 | 2.35 | -12
Cc1nc(C)n(CC2CN(c3nnc(C)c(C)c3C#N)CCO2)n1 (configuration not stated) | -5.18 | 7.89 | 1.44 | 6.73 | 1.13 | 2.68 | 8.52 | 1.18 | 7.35 | 12.2 | 0.234
c1csc(-c2nc(CN3CCOC(Cn4cncn4)C3)co2)c1 (configuration not stated) | -2.48 | 10.8 | -9.47 | -3.91 | -0.0943 | -6.01 | 20.4 | 9.28 | 9.36 | 18.5 | -5.77
CN(CC(=O)NC1(C#N)CCCC1)C1CCCN(c2cccnn2)C1 (configuration not stated) | -3.01 | 7.89 | -63.6 | 7.82 | 8.12 | 2.16 | 11.6 | -30.1 | 6.4 | 18.5 | -6.35
Cc1[nH]c(=O)[nH]c(=O)c1CN1CCCC(CCc2c(F)cccc2F)C1 (configuration not stated) | -0.639 | 8.11 | -5.43 | 13.8 | 1.16 | 1.91 | 9.14 | 5.92 | 3.7 | -9.76 | -1.15
CCN1CCCC(CNC(=O)C2(c3cccc(Cl)c3)CC2)C1 (configuration not stated) | -4.26 | 6.33 | 0.975 | 3.63 | -5.85 | -2.8 | 14.6 | 8.9 | 7.29 | 15.2 | -13.8
Cc1nccn1-c1nccnc1C1CCN(Cc2ccc(F)cc2)CC1 | -2.09 | 21.3 | 4.62 | -5.84 | 5.91 | -2.56 | 15.2 | 7.46 | 4.25 | 16.7 | -4.22
Cn1cnc2c1C(COCC1CCOCC1)CN(C1CCOCC1)C2 (configuration not stated) | -3.42 | 13.3 | 10.9 | 4.02 | -2.76 | 3.96 | 6.96 | -11.2 | 5.32 | 11.5 | -4.46
COc1ccc(OCc2nc(C(=O)N3CC[C@H](O)[C@@H](O)C3)co2)cc1 | -5.04 | 2.7 | -0.405 | 4.91 | -3.09 | -0.476 | 12.8 | -0.834 | 6.88 | 12.2 | -4.44
